Screening results deposited in PubChem by several laboratories.
DNMT1 inh = blocks human DNA methyltransferase DNMT1; DNMT1 molecular beacon, Hinp1I cleavage, fluorescence; inhibition (reported as % activation of signal), % at 10 µM; 0.83% of 360,000 active; AID 588458; in the data active = inhibition above about 50%
Target sequence (P26358 504-1616 limits assumed): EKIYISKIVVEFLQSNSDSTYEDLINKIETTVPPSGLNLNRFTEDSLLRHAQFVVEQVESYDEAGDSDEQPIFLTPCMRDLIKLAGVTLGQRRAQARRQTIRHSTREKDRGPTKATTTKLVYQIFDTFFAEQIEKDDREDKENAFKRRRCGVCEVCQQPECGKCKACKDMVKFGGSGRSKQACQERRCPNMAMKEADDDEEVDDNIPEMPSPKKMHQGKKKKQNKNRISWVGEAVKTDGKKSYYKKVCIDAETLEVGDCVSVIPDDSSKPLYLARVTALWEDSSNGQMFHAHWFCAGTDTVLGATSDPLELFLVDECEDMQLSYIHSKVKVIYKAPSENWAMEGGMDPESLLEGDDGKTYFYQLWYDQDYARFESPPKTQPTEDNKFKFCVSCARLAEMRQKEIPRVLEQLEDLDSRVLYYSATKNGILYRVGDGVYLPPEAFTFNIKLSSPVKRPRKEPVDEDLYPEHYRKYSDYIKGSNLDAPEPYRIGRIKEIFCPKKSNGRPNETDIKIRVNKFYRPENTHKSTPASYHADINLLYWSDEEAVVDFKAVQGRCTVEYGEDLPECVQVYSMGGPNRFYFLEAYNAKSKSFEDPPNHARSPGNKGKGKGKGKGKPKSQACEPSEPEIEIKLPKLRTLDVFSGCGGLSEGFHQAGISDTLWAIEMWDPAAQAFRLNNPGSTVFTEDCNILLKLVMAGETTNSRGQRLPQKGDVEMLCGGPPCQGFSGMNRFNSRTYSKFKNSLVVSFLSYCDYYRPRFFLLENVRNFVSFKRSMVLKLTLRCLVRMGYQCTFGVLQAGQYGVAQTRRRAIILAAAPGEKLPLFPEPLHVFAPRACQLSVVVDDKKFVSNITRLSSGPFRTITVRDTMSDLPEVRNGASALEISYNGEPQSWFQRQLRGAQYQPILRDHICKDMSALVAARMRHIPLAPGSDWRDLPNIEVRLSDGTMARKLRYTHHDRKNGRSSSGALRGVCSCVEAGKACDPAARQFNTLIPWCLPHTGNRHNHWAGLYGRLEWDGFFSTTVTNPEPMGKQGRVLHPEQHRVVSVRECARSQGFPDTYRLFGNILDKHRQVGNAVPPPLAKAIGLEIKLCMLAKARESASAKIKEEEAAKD
LEDGF integ inh = blocks HIV-1 LEDGF/p75-dependent DNA integration. inhibition, % at 3.7 µM. TR-FRET IN-LEDGF/p75 DNA integration, Eu/Cy5. 0.64% of 370,000 active;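 active = inhibition above the screen-wide mean plus 3 SD, cut at about 13% in these data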;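 note: signal is the Cy5 over europium emission ratio at 671 and 618 nm; 0% = plate median of compound wells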
UHRF1 MBD2 ctr = human UHRF1 methylated DNA binding inhibitors; 0.75% of 370,000 active; AID 687016; Q96T88; inhibition, % at 4.4 µM; UHRF1 binding to methylated oligo, TR-FRET; in the data active = inhibition above about 21%;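 note: UHRF1 SRA domain binding a hemimethylated CpG hairpin DNA probe; 0% = median of test compound wells and 100% = reference inhibitor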
PG9 Ab binder = PG9 antibody binding by small molecule | TR-FRET gp120-PG9 antibody binding | inhibition, % at 6.7 µM | 0.43% of 360,000 active; in the data active = inhibition above about 8.5%
rCAG RNA binder = binds r(CAG) RNA repeats; inhibition, % at 3 µM; 1.3% of 370,000 active; r(CAG) RNA repeat, TO-PRO-1 dye displacement fluorescence;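 active = inhibition above the plate cutoff, the mean of all test compounds on that plate plus 3 SD, cut at about 35% in these data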;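 note: 0% = DMSO alone and 100% = 100 µM mitoxantrone as full dye displacement; higher means more dye released from RNA so lower well fluorescence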
MBD2 DNA inh = blocks human MBD2 binding to methylated DNA; TR-FRET, MBD2 binding to methylated oligonucleotide; Q9UBB5; 0.31% of 370,000 active; inhibition, % at 4.4 µM; AID 686964; in the data active = inhibition above about 13%
PG9 bind confirm = confirmation of small molecules binding HIV-1 gp120 antibody PG9 | shares compounds with PG9 Ab binder | TR-FRET PG9 antibody binding, biochemical | inhibition, % at 6.7 µM | 90% of 1,500 active; in the data active = inhibition above about 9%
PGV04 Ab binding = counter-screen for PG9 binders: binding control antibody PGV04; 95% of 1,500 active; inhibition, % at 6.7 µM; TR-FRET PGV04 antibody-gp120 binding, biochemical; AID 651604; shares compounds with PG9 Ab binder; in the data active = inhibition above about 9.5%
PG9 binder DR = PG9 antibody binding, dose response. TR-FRET PG9 antibody-gp120 binding inhibition. IC50, µM. 95 tested, under 10 active. shares compounds with PG9 Ab binder; in the data active = IC50 below about 10 µM
PGV04 binding DR = PGV04 binding, dose response counter-screen. AID 651937. TR-FRET binding to control antibody PGV04. 20% of 95 active. IC50, µM. shares compounds with PG9 Ab binder
PG126 DR counter = binds control antibody PG126 in PG9 counter-screen; IC50, µM; shares compounds with PG9 Ab binder; 20% of 95 active; TR-FRET binding to antibody PG126, counterscreen; AID 651939
* = called active by the depositor; i = inactive; · = no result shown. Most compounds without a hit are left out; they make up all but 3.5% or so of the library. Cut-off read from the data, not from the text of the source, unless noted: active = IC50 below about 9 µM; inactive = the rest.

SMILES	DNMT1 inh	LEDGF integ inh	UHRF1 MBD2 ctr	PG9 Ab binder	rCAG RNA binder	MBD2 DNA inh	PG9 bind confirm	PGV04 Ab binding	others
CC(=O)c1sc2nc(SCC(=O)NCCc3ccccc3)[nH]c(=O)c2c1C	2.8	2.0	1.6	36.3*	15.2	-0.1	37.1*	42.2*
Cn1cc(C2NC(=O)c3ccccc3N2)c2ccccc21 (stereo unspecified)	6.7	2.9	0.9	20.3*	9.7	-4.6	9.9*	21.6*
Cn1c(C(=O)NC2CCCCC2)cc2c(=O)n(C)c3ccccc3c21	4.1	5.6	2.0	12.5*	5.1	3.2	15.2*	26.5*
O=C(C1=C(O)C(=O)N(Cc2ccco2)C1c1cccnc1)c1cc2ccccc2o1 (stereo unspecified)	1.9	4.2	-3.5	15.3*	4.3	-5.3	30.8*	46.2*
Cc1ccc(OCCn2c(NC(=O)c3ccco3)nc3ccccc32)cc1	-6.1	-2.6	-0.1	19.3*	-0.2	4.2	16.6*	25.2*
COc1ccc2c(c1)c1nc3n(c(=O)c1n2CC(=O)Nc1ccccc1)CCCS3	7.1	3.6	1.3	13.4*	5.0	1.3	26.5*	35.7*
Cc1ccc(C(=O)NC2CCS(=O)(=O)C2)cc1S(=O)(=O)N1CCOCC1 (stereo unspecified)	1.8	-3.3	-0.6	1.5	0.1	3.9	·	·
CCn1nnnc1SCC(=O)Nc1ccc2c(c1)OCO2	1.4	0.6	1.9	-1.0	3.4	-3.2	·	·
CC(=O)Nc1sc(C)c(C)c1C(=O)OCC(=O)Nc1ccc(S(N)(=O)=O)cc1	0.8	2.1	-0.8	9.6*	0.9	-4.1	12.6*	23.3*
Cc1cc(C)c(NC(=O)CSc2nc3ncc(Br)cc3[nH]2)c(Cl)c1	1.9	2.8	1.2	35.0*	6.3	-6.0	39.1*	62.9*
COc1cccc(NC(=O)C/C(C)=N/NC(=O)c2ccccc2Cl)c1	1.5	-5.0	-0.6	-0.1	-1.6	-0.6	·	·
Cc1cccc(C)c1NC(=O)CSc1cc(C(=O)c2nccn2C)c2ccccc2n1	0.3	0.1	3.8	14.0*	-4.6	8.3	40.6*	57.6*
O=S(=O)(c1ccc(NC(=S)N/N=C/c2cccc(Oc3ccccc3)c2)cc1)N1CCOCC1	-7.2	-0.7	2.5	-1.2	10.2	6.9	·	·
CCC(=O)Nc1cccc(-c2cc3ccccc3oc2=O)c1	1.9	-0.5	-0.2	1.4	3.0	-0.6	·	·
O=C(Nc1ccccc1C(=O)Nc1ccccc1)c1ccccc1F	-3.8	-1.3	2.9	21.2*	-4.1	4.6	21.1*	27.7*
CCCCC1=CC2=C(c3ccco3)C(=O)C(C)(OC(=O)c3ccc(OC)cc3)C(=O)C2=CN1C1CC1 (stereo unspecified)	-2.2	0.9	-2.1	12.2*	-4.3	-2.5	21.5*	29.4*
CS(=O)(=O)c1ccc2nc(NC(=O)c3cc4ccccc4o3)sc2c1	2.3	-0.8	-1.3	9.6*	8.5	3.8	23.5*	33.2*
CCn1c2c(c3cc(Br)ccc31)CCC/C2=N\O	-0.8	-4.9	4.4	16.2*	7.8	6.1	19.8*	31.5*
CC(C)C1Cc2ccccc2-c2[nH]c(=S)[nH]c(=O)c21 (stereo unspecified)	-7.9	3.0	1.3	30.4*	5.6	1.7	4.1	5.8
O=C1C(=O)N(Cc2ccncc2)C(c2ccccc2F)/C1=C(\O)c1ccc2c(c1)OCCO2 (stereo unspecified)	0.4	-0.4	-1.2	16.4*	3.4	-2.0	31.6*	31.3*	PG9 binder DR=i;PGV04 binding DR=5.34*;PG126 DR counter=7.82*
O=C(Cc1ccccc1[N+](=O)[O-])NCC(O)c1ccc2c(c1)OCO2 (stereo unspecified)	1.8	-0.7	0.9	-2.8	-0.4	4.6	·	·
COc1ccc(C(=O)O)cc1S(=O)(=O)Nc1cccc(C(F)(F)F)c1	-0.8	1.2	-3.6	1.2	1.7	-2.0	·	·
COc1ccc(Cl)cc1NC(=O)c1[nH]c(C)c(C(C)=O)c1C	37.0	3.7	-0.2	27.0*	2.0	-9.0	28.4*	31.4*
COc1ccc(Br)cc1S(=O)(=O)N1CCN=C1c1ccccc1	-1.5	5.0	-0.5	2.1	-5.3	-5.3	·	·
C=Cc1ccc(Cn2c(C)c(C(=O)NCCC#N)sc2=O)cc1	1.7	3.7	0.6	-1.4	1.2	-2.4	·	·
SMILES	DNMT1 inh	LEDGF integ inh	UHRF1 MBD2 ctr	PG9 Ab binder	rCAG RNA binder	MBD2 DNA inh	PG9 bind confirm	PGV04 Ab binding	others
COCCNC(=O)CSc1cc(-c2ccccc2)c2ccc(OC)cc2n1	-2.0	-3.2	-3.8	15.8*	-6.2	-3.7	21.4*	25.5*
CCOC(=O)C1CCCN(C(=O)c2ccc3oc(Cc4ccccc4)nc3c2)C1 (stereo unspecified)	0.8	-4.8	2.6	12.0*	-4.9	5.2	4.7	6.9
CCCCC1=CC2=C(c3ccco3)C(=O)C(C)(OC(=O)c3ccc(OC)cc3)C(=O)C2=CN1CCCCO (stereo unspecified)	-8.7	-1.5	-2.0	13.0*	-6.1	-5.5	19.1*	24.1*
COc1ccc2c(COC(=O)c3n[nH]c4ccccc34)cc(=O)oc2c1	10.7	-2.3	-0.9	61.8*	12.2	5.8	52.9*	57.5*
CN(C)c1ccc(C(=O)Nc2ccc(S(=O)(=O)Nc3nccs3)cc2)cc1	1.1	2.4	-7.5	25.8*	34.8*	0.5	37.9*	47.4*
COC(=O)c1cc2oc(C)cc2n1CC(=O)Nc1cc(C)cc(C)c1	-2.1	7.6	0.7	9.2*	7.0	-3.3	16.4*	25.6*
Cc1cc(C)c2nc(SCC(=O)NC(=O)c3cccn3C)cc(C)c2c1	-4.4	1.1	-2.3	14.6*	0.0	-2.5	12.7*	26.6*
Cc1ccc(-c2cc(-c3ccc(F)cc3)nc(N)c2C#N)o1	-31.4	-2.4	-6.7	-0.9	13.5	-4.6	·	·
O=C(Nc1nc2c(Br)cc(Br)cc2c(=O)s1)C1CCC1	25.5	3.8	-1.8	10.2*	7.1	3.7	17.7*	20.0*
CCOC(=O)[C@@H](C)N(Cc1ccc(OC)cc1)S(=O)(=O)N(Cc1ccccc1)[C@H](C(=O)OC)C(C)C	-1.6	1.3	-0.5	-1.5	-2.5	-2.0	·	·
Cn1c2ccsc2c2ncn(Cc3ccccc3F)c(=O)c21	-0.5	-1.6	-4.4	2.4	7.0	0.8	·	·
CC(C)(C)c1ccccc1NC(=O)COC(=O)CN1C(=O)NC2(CCCC2)C1=O	0.3	2.4	-0.3	0.4	-4.1	-4.0	·	·
